Test results reported in PubChem BioAssay AID1159580 (chemical genetic matrix, 2015).
Hit rate of the full screen: of about 5,500 compounds, about 2,000 (36%) were called active. Roughly 18% stayed inconclusive and do not appear here. No stated cut-off is given here; in the data, active means normalized growth mostly below about 0.91 (no sharp cut-off); inconclusive means no clear call, values can overlap the other calls; inactive means mostly above about 0.92. The list shows a part of the results.

Assay: chemical genetic growth profiling, strain panel (AID 1159580);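 further: tested at 20 µM; growth read once vehicle control cultures reached saturation at 30 °C; 1 = growth at the plate median or of vehicle wells; lower values mean less growth of the strain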
Settings: growth OD
[1] = S. cerevisiae deletion strains, locus YAL013W, strain DEP1, hits give low values
[2] = S. cerevisiae deletion strains, locus YDR150W, strain NUM1, hits give low values
[3] = S. cerevisiae deletion strains, locus YGR078C, strain PAC10, hits give low values
[4] = S. cerevisiae deletion strains, locus YMR307W, strain GAS1, hits give low values
[5] = S. cerevisiae deletion strains, locus YNL153C, strain GIM3, hits give low values
[6] = S. cerevisiae deletion strains, locus YPL055C, strain LGE1, hits give low values

Measured: normalized growth

O=C(Nc1nncs1)c1ccncc1
inactive: [1] 0.983 | S. cerevisiae deletion strains, locus YBR229C, strain ROT2, hits give low values 1 | S. cerevisiae deletion strains, locus YDL101C, strain DUN1, hits give low values 0.999 | S. cerevisiae deletion strains, locus YDL134C, strain PPH21, hits give low values 1.02 | [2] 0.946 | S. cerevisiae deletion strains, locus YEL061C, strain CIN8, hits give low values 0.999 | [3] 1 | S. cerevisiae deletion strains, locus YHR030C, strain SLT2, hits give low values 0.996 | S. cerevisiae deletion strains, locus YHR087W, strain rtc3, hits give low values 1 | S. cerevisiae deletion strains, locus YJL187C, strain SWE1, hits give low values 0.992 | S. cerevisiae deletion strains, locus YJR043C, strain POL32, hits give low values 1.01 | S. cerevisiae deletion strains, locus YJR075W, strain HOC1, hits give low values 0.991 | S. cerevisiae deletion strains, locus YKL190W, strain CNB1, hits give low values 1.03 | S. cerevisiae deletion strains, locus YLR039C, strain RIC1, hits give low values 1.08 | S. cerevisiae deletion strains, locus YLR058C, strain SHM2 (second series), hits give low values 1 | S. cerevisiae deletion strains, locus YLR085C, strain ARP6, hits give low values 1.04 | S. cerevisiae deletion strains, locus YLR262C, strain YPT6, hits give low values 1.05 | S. cerevisiae deletion strains, locus YML094W, strain GIM5, hits give low values 1.02 | S. cerevisiae deletion strains, locus YMR219W, strain ESC1, hits give low values 1 | S. cerevisiae deletion strains, locus YMR263W, strain SAP30, hits give low values 0.949 | [4] 1.02 | S. cerevisiae deletion strains, locus YNL128W, strain TEP1, hits give low values 1.02 | [5] 0.995 | S. cerevisiae deletion strains, locus YNL298W, strain CLA4 (second series), hits give low values 1.07 | S. cerevisiae deletion strains, locus YNL322C, strain KRE1, hits give low values 1 | S. cerevisiae deletion strains, locus YNR030W, strain Alg12, hits give low values 1.04 | S. cerevisiae deletion strains, locus YOL006C, strain TOP1, hits give low values 1.08 | [6] 0.888 | S. cerevisiae deletion strains, locus YPL241C, strain CIN2, hits give low values 1.03 | S. cerevisiae deletion strains, locus YPR135W, strain CTF4, hits give low values 1.05 | S. cerevisiae strains, strain wild type, hits give low values 1.04

S=C(Nc1ccccc1)Nc1nccs1
active: [5] 0.772
inactive: [1] 1.01 | S. cerevisiae deletion strains, locus YAL040C, strain CLN3, hits give low values 1.01 | S. cerevisiae deletion strains, locus YCL061C, strain MRC1 (second series), hits give low values 0.993 | [2] 0.974 | S. cerevisiae deletion strains, locus YDR363W, strain ESC2, hits give low values 0.977 | S. cerevisiae deletion strains, locus YER002W, strain NOP16, hits give low values 0.991 | [3] 0.988 | [4] 0.993 | S. cerevisiae deletion strains, locus YNL175C, strain NOP13, hits give low values 0.999 | S. cerevisiae deletion strains, locus YNL197C, strain WHI3, hits give low values 0.993 | S. cerevisiae deletion strains, locus YNL224C, strain SQS1, hits give low values 0.995 | [6] 0.948
